Assay results reported in PubChem BioAssay AID623870 (Broad Institute, 2012).
In all, about 390,000 compounds went through this assay and about 2,600 (0.67%) were called active. Many of the other results were omitted from the sample, so actives are more common in it than they were. Unmarked numbers belong to inactive results.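 How the source made its calls: active means mean inhibition of replicates at least 50% and at least half of replicates each reaching 50%; inconclusive means half or more replicates reach 50% but mean below 50%; inactive means the rest.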

Molecular target: Transforming acidic coiled-coil-containing protein 3 (Homo sapiens) (UniProt Q9Y6A5)
Assay: inhibitors of ARNT PAS-B binding to TACC3 – biochemical, AlphaScreen, single concentration, primary screen (AID 623870);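 further: 0% = complete ARNT plus TACC3 wells and 100% = ARNT alone without TACC3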
Details: AlphaScreen His-ARNT PAS-B/GST-TACC3 binding, luminescence; at 9.99 µM; hits give high values; TACC3 fragment carries E629A point mutation

| SMILES | inhibition |
| --- | --- |
| CNC(=O)C[C@@H]1CC[C@@H]2[C@H](COc3ccc(NC(=O)Nc4ccccc4)cc3C(=O)N2C)O1 | -2.84% |
| CCSC1(SCC)N=C(N)C2(C#N)C(c3ccccc3)NC(C)=CC12C#N (configuration not stated) | 48.6% (active) |
| O=S(=O)(N[C@@H]1CC[C@@H](CCn2cc(-c3ccccn3)nn2)O[C@@H]1CO)c1cccc(Cl)c1 | 69.9% (active) |
| COc1ccccc1S(=O)(=O)N[C@@H]1C=C[C@H](CC(=O)N2CCOCC2)O[C@@H]1CO | -20.1% |
| CCC(=O)N(C)C[C@H]1Oc2cc(C#CCOC)ccc2S(=O)(=O)N([C@H](C)CO)C[C@H]1C | 1.93% |
| N#CC1=C(N)Oc2c(ccc3cccnc23)C1c1ccncc1 (configuration not stated) | 71.2% (active) |
| COc1ccc(NC(=O)O[C@@H](c2ccc(OCCO)cc2)[C@@H](C)CCO)cc1 | -10.6% |
| COCC(=O)Nc1ccc2c(c1)[C@@H]1C[C@H](CC(=O)NCc3ccc(Cl)cc3)O[C@H](CO)[C@@H]1O2 | -8.13% |
| CCc1cc(=O)oc2c(C)c(OCC(=O)NCCN3CCOCC3)ccc12 | -0.887% |
| CC1=NNC(=O)C1CCC(=O)N/N=C\c1cccc(Cl)c1 (configuration not stated) | 4.23% |
| COc1ccc(-c2ccc(CNCCCN3CCOCC3)o2)cc1Cl | 2.81% |
| Cc1ccc(OS(=O)Nc2cccc3nccnc23)cc1 (configuration not stated) | 69.3% (active) |
| CC(NC(=O)COc1cccnc1[N+](=O)[O-])c1ccc(Cl)cc1Cl (configuration not stated) | 1.05% |
| C[C@@H]1CCCCO[C@H](CN(C)C(=O)CCC(F)(F)F)[C@@H](C)CN([C@@H](C)CO)C(=O)c2cc(NC(=O)c3ccncc3)ccc2O1 | 11% |
| O=C(OCC(=O)c1cccs1)c1ccc([N+](=O)[O-])o1 | -2.19% |
| CN1[C@@H]2c3ccc(C4=CCCCC4)c(=O)n3C[C@H]1[C@H](CO)[C@H]2C(=O)NCc1ccc(F)cc1 | 3.89% |
| O=C([C@H]1[C@H](CO)[C@H]2Cn3c(ccc(-c4ccccc4)c3=O)[C@@H]1N2Cc1cccnc1)N1CCOCC1 | 42.2% |
| C[C@@H]1CN([C@@H](C)CO)C(=O)c2cc(NC(=O)CCCN(C)C)ccc2O[C@@H](C)CCCCO[C@H]1CN(C)C(=O)Nc1cccc2ccccc12 | 39.5% (active) |
| Cc1ccnc(NS(=O)(=O)c2ccc(NC(=O)c3ccc(S(=O)(=O)N4CCOCC4)cc3)cc2)n1 | -1.47% |
| CCOC(=O)C1CCN(C(=O)C2CCN(S(=O)(=O)CC)CC2)CC1 | -3.42% |
| C[C@@H]1CN([C@H](C)CO)C(=O)c2cc(NS(=O)(=O)c3ccccc3)ccc2O[C@H]1CN(C)S(=O)(=O)c1cccs1 | 0.265% |
| CC(C)NC(=O)N1[C@@H]2c3ccc(-c4ccc(F)cc4)c(=O)n3C[C@@H]2[C@@H](CO)[C@@H]1C(=O)N1CCOCC1 | 17.2% |
| C/C(=N/N1CCN(Cc2cccc3ccccc23)CC1)c1cccnc1 | 3.31% |
| O=C(CN1C(=O)C2C3C=CC(C3)C2C1=O)Nc1nc(-c2ccccn2)cs1 (configuration not stated) | 73.4% (active) |

| SMILES | inhibition |
| --- | --- |
| COC(=O)C[C@H]1C[C@H]2c3cc(NC(=O)NC4CCCCC4)ccc3O[C@H]2[C@H](CO)O1 | -2.98% |
| O=C(NCCCn1ccnc1)c1cc2c(s1)CCCC2 | 49.3% (active) |
| Cc1noc(C)c1S(=O)(=O)N(C)C[C@H]1OCCCC[C@H](C)Oc2ccc(NS(=O)(=O)c3ccccc3)cc2C(=O)N([C@H](C)CO)C[C@@H]1C | -5.63% |
| O=C(C[C@@H]1CC[C@@H]2[C@H](COC[C@@H](O)CN2Cc2ccc(Cl)cc2)O1)NCc1ccccc1Cl | 1.65% |
| O=c1nc2s/c(=C\c3ccco3)c(=O)n2nc1Cc1ccccc1 | 67.7% (active) |
| O=C(C[C@@H]1CC[C@@H]2[C@H](COC[C@@H](O)CN2Cc2ccccc2)O1)NCCc1ccccc1 | 0.273% |
| Cc1ccc(CC2CC(=O)N(c3nc(C)cc(C)n3)C2=O)cc1 (configuration not stated) | -8.57% |
| COc1ccccc1-c1cnc2c(c1)C(=O)N([C@H](C)CO)C[C@H](C)[C@H](CN(C)Cc1cccnc1)O2 | 29.4% |
| COc1ccc(Cc2nnc(N/N=C/c3ccccc3O)[nH]c2=O)cc1OC | 58.3% (active) |
| O=C(COc1ccccc1F)Nc1nc(-c2ccccn2)cs1 | 69.7% (active) |
| C/C(Cc1ccccc1)=N\NC(=O)CNC(=O)c1ccccc1Cl | 4.6% |
| CC=Cc1ccc2n(c1=O)C[C@@H]1[C@@H](CO)[C@H](C(=O)NCC3CC3)[C@H]2N1C(=O)c1ccccc1 (mixture of isomers) | -1.91% |
| O=C(CCCN1C(=O)c2cccc3cccc(c23)C1=O)N1CCN(Cc2ccc3c(c2)OCO3)CC1 | -11.4% |
| CO[C@H]1CN(C)C(=O)c2cc(NS(=O)(=O)CC(F)(F)F)ccc2OC[C@@H](C)N(C(=O)c2ccc3c(c2)OCO3)C[C@@H]1C | 8.14% |
| C[C@@H](NC(=O)C[C@@H]1C[C@H]2c3cc(NC(=O)C4CCC4)ccc3O[C@H]2[C@@H](CO)O1)c1ccccc1 | -9.96% |
| O=C(CCN1C(=O)C2C3C=CC(C3)C2C1=O)Nc1ccccc1F (configuration not stated) | -30.3% |
| Fc1ccccc1/C=N/Nc1cc(N2CCCCC2)ncn1 | 22.7% |
| CCC(=O)N1C[C@H]2[C@@H](c3ccccc31)[C@H](CO)N2Cc1ccccc1F | -4.33% |
| Cc1cc(C)nc(N/N=C/c2c(CO)cnc(C)c2O)n1 | 63% (active) |
| Cc1ccc(S(=O)(=O)N(C)C[C@@H]2OCCCC[C@@H](C)Oc3ccc(NC(=O)C4CCCCC4)cc3C(=O)N([C@H](C)CO)C[C@H]2C)cc1 | -8.72% |
| Cn1c(N)c(C(=O)COC(=O)c2ccc3ccccc3c2)c(=O)n(C)c1=O | -4.71% |
| CN(C)C(=O)C[C@@H]1CC[C@@H](NS(=O)(=O)c2ccccc2)[C@H](CO)O1 | 1.05% |
| C[C@@H]1CN([C@@H](C)CO)C(=O)c2cc(NC(=O)C3CCCCC3)ccc2O[C@@H]1CN(C)S(=O)(=O)c1ccc(F)cc1 | -1.9% |
| Nc1nnnn1/N=C/c1cc([N+](=O)[O-])ccc1O | 75.7% (active) |

| SMILES | inhibition |
| --- | --- |
| CN1C(=O)c2cc(NS(=O)(=O)c3ccc(Cl)cc3)ccc2OC[C@H]2O[C@@H](CC(=O)O)CC[C@H]21 | 4.03% |
| C[C@@H]1CN([C@H](C)CO)C(=O)c2cc(C#CCN(C)C)cnc2O[C@@H]1CN(C)C(=O)Cc1cccnc1 | -0.97% |
| C[C@@H]1CN([C@H](C)CO)C(=O)c2cccc(NS(=O)(=O)c3cccs3)c2O[C@@H]1CN(C)C(=O)Nc1cccc2ccccc12 | 26.7% |
| CC(=O)N1[C@@H](CO)[C@@H]2c3ccccc3N(S(=O)(=O)c3ccccc3)C[C@@H]21 | 4.39% |
| O=C(C[C@H]1CC[C@@H](NC(=O)Cc2cccnc2)[C@H](CO)O1)Nc1ccc(-c2ccccc2)cc1 | -7.46% |
| C[C@@H]1CN([C@H](C)CO)C(=O)Cc2cc(NC(=O)Nc3cccc4ccccc34)ccc2O[C@@H]1CN(C)Cc1ccc(C(F)(F)F)cc1 | 0.147% |
| O=C1CSC(=S)N1/N=C/c1ccc(O)c([N+](=O)[O-])c1 | 12.1% |
| COc1ccc(Cc2nnc(SCC(=O)Nc3ccc(C)c(Cl)c3)[nH]c2=O)cc1 | -0.289% |
| Cc1ccc(S(=O)(=O)Nc2ccc3c(c2)C(=O)N([C@H](C)CO)C[C@H](C)[C@H](CN(C)C(=O)NC(C)C)OCCCC[C@@H](C)O3)cc1 | -2.46% |
| O=C(C[C@H]1CC[C@H](NC(=O)C2CCC2)[C@@H](CO)O1)NCCCN1CCOCC1 | 0.473% |
| C[C@H]1CN([C@@H](C)CO)C(=O)c2cc(C#Cc3ccccc3F)cnc2O[C@H]1CN(C)C | -2.77% |
| CO[C@@H]1CN(C)C(=O)c2ccc(NC(=O)NC(C)C)cc2OC[C@@H](C)N(C(=O)NC(C)C)C[C@H]1C | -3.87% |
| O=C(C[C@@H]1CC[C@H]2[C@@H](COC[C@@H](O)CN2C(=O)Nc2ccc(F)cc2)O1)NCC1CC1 | 1.68% |
| C[C@@H]1CN([C@H](C)CO)C(=O)c2cc(NC(=O)Nc3ccc4c(c3)OCO4)ccc2O[C@@H]1CN(C)C(=O)Nc1ccc(F)cc1 | 14% |
| CCNC(=O)C[C@H]1CC[C@@H]2[C@H](COc3ccc(NC(=O)Nc4cccc(Cl)c4)cc3C(=O)N2C)O1 | 4.93% |
| COc1cccc(NC(=O)C[C@H]2CC[C@@H]3[C@H](COc4ccc(NC(C)=O)cc4C(=O)N3C)O2)c1 | 13% |
| CCCN(C)C[C@@H]1OCCCC[C@@H](C)Oc2ccc(NS(=O)(=O)c3c(C)noc3C)cc2C(=O)N([C@H](C)CO)C[C@@H]1C | -10.1% |
| COC(=O)C[C@@H]1CC[C@@H]2[C@H](COc3ccc(NC(=O)c4ccccc4OC)cc3C(=O)N2C)O1 | -6.13% |
| O=c1/c(=C/c2ccc(CNS(=O)(=O)c3ccccc3)o2)sc2n1CCN=2 | 40.1% |
| CN1C(=O)c2cc(NC(=O)Nc3ccccc3Cl)ccc2OC[C@H]2O[C@H](CC(=O)NCCCN3CCOCC3)CC[C@H]21 | -6.44% |
| Cc1[nH]n(-c2cccc(Cl)c2)c(=O)c1/C=N/n1c(C)nc2ccccc2c1=O | 46.7% (active) |
| Cc1ccc(S(=O)(=O)n2oc(=O)c(C3CCCCC3)c2N)cc1 | 64.1% (active) |
| CCOC(=O)N1CCN(C(=O)C(C)NC(=O)c2ccco2)CC1 (configuration not stated) | -22% |
| Cc1ccccc1NC(=O)CSC1=NCCN1 | -6.23% |
